In PubChem BioAssay (NCI):
The panel holds about 79,000 compounds, 15% with a hit somewhere; the sample as a whole holds those more often. Activity calls are given as the source filed them. Cut-off read from the data, not from the text of the source: active = growth inhibition above about 70%; inactive = the rest.

Legend:
[1] = NCI Yeast Anticancer Drug Screen. Data for the rad52 strain (AID 147);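 note: 0% = growth of vehicle-treated control cultures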; conditions: S. cerevisiae rad52 mutant growth inhibition, stronger effect = higher value
Summary of the method: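 Inhibition of yeast growth, referenced to vehicle controls, was the measured output for a strain with defective DNA damage repair.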

[2] = NCI Yeast Anticancer Drug Screen. Data for the wt1 strain (AID 149);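 note: 0% = growth of vehicle-treated wt1 cultures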; conditions: S. cerevisiae wt1 strain (SPY 50644) growth inhibition, stronger effect = higher value
Summary of the method: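 Using yeast strain wt1, compound-induced growth inhibition was determined against vehicle-treated cultures.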

[3] = NCI Yeast Anticancer Drug Screen. Data for the rad50EPP+ strain (AID 151);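 note: 0% = growth of vehicle-treated control cultures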; conditions: S. cerevisiae rad50 mutant strain, stronger effect = higher value
Summary of the method: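 Genetically defined yeast (rad50EPP+, DNA damage repair alteration) is grown with compound, and inhibition of growth is expressed relative to vehicle-treated controls.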

[4] = NCI Yeast Anticancer Drug Screen. Data for the mgt1 strain (AID 153); conditions: S. cerevisiae mgt1 mutant growth inhibition, stronger effect = higher value
Summary of the method: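 In the mgt1 strain, test compounds were added and growth inhibition was determined relative to vehicle-treated controls.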

[5] = NCI Yeast Anticancer Drug Screen. Data for the rad50 strain (AID 155);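 note: 0% = growth of vehicle-only cultures of the same strain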; conditions: S. cerevisiae rad50 strain growth inhibition, stronger effect = higher value
Summary of the method: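 Relative growth inhibition (compound vs vehicle) was measured in yeast with a defined repair-gene alteration.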

[6] = NCI Yeast Anticancer Drug Screen. Data for the mec2-1 strain (AID 157); conditions: S. cerevisiae mec2-1 strain, stronger effect = higher value
Summary of the method: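 Each compound was tested on mec2-1 yeast, a strain altered in DNA damage repair or cell cycle control. Growth inhibition is reported relative to vehicle.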

[7] = NCI Yeast Anticancer Drug Screen. Data for the rad14 strain (AID 159);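 note: 0% = growth of vehicle-treated control cultures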; conditions: S. cerevisiae rad14 strain growth inhibition, stronger effect = higher value
Summary of the method: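 Screen for anticancer potential: a yeast strain altered in DNA damage repair is grown with compound, and reduced growth is quantified against vehicle controls.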

[8] = NCI Yeast Anticancer Drug Screen. Data for the sgs1 mgt1 strain (AID 161);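 note: 0% = growth of cultures given vehicle only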; conditions: S. cerevisiae sgs1 mgt1 strain, stronger effect = higher value
Summary of the method: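 Test agents were incubated with a DNA-repair-mutant yeast strain. Growth was then read and compared against vehicle-treated controls.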

[9] = NCI Yeast Anticancer Drug Screen. Data for the CLN2oe strain (AID 163);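 note: 0% = growth of vehicle-only control cultures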; conditions: S. cerevisiae CLN2oe strain, stronger effect = higher value
Summary of the method: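 First, the altered yeast strain was treated with each compound; second, its growth was measured; finally, inhibition was derived by comparison with vehicle controls.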

[10] = NCI Yeast Anticancer Drug Screen. Data for the cln2 rad14 strain (AID 165);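 note: 0% = growth equal to vehicle treated cultures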; conditions: S. cerevisiae cln2 rad14 strain, stronger effect = higher value
Summary of the method: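 Test compounds were added to cln2 rad14 yeast cultures; inhibition of growth was then determined by comparison with vehicle treatment.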

[11] = NCI Yeast Anticancer Drug Screen. Data for the bub3 strain (AID 167); conditions: S. cerevisiae bub3 mutant strain, stronger effect = higher value
Summary of the method: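 Screening used yeast with an engineered genetic alteration affecting cell cycle control. Compound-exposed cultures were compared with vehicle cultures, and reduced growth was taken as inhibition.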

[12] = NCI Yeast Anticancer Drug Screen. Data for the wt2 strain (AID 169);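 note: 0% = growth of vehicle-treated yeast cultures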; conditions: S. cerevisiae wt2 strain growth inhibition, stronger effect = higher value
Summary of the method: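 The panel's yeast strains carry defined changes in DNA repair or cell cycle genes. Each strain is grown with compound, and growth loss is scored relative to vehicle.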

[13] = NCI Yeast Anticancer Drug Screen. Data for the mlh1 strain (AID 171);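 note: 0% = growth of vehicle-treated control cultures of the same strain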; conditions: S. cerevisiae mlh1 strain growth inhibition, stronger effect = higher value
Summary of the method: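 Inhibition values reflect reduced yeast growth in the presence of compound, referenced to vehicle controls, using a strain chosen for its alteration in DNA repair or cell cycle control.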

[14] = NCI Yeast Anticancer Drug Screen. Data for the sgs1 strain (AID 173);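 note: 0% = growth of vehicle-only control cultures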; conditions: S. cerevisiae sgs1 mutant, stronger effect = higher value
Summary of the method: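 Vehicle-treated cultures served as reference for growth inhibition of a yeast strain altered in DNA damage repair or cell cycle control after compound exposure.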

[15] = NCI Yeast Anticancer Drug Screen. Data for the mlh1 rad18 strain (AID 175); conditions: S. cerevisiae mlh1 rad18 strain growth inhibition, stronger effect = higher value
Summary of the method: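 Inhibition values reflect reduced growth of mutant yeast versus vehicle-treated controls following compound exposure; the mutations affect DNA damage repair.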

[16] = NCI Yeast Anticancer Drug Screen. Data for the rad18 strain (AID 177); conditions: S. cerevisiae rad18 mutant growth inhibition, stronger effect = higher value
Summary of the method: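 Steps: expose repair-mutant yeast to compound; measure growth; express as inhibition relative to vehicle control.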

[17] = at 5.0 µM (retest, dose inferred, filed as 0.5)
[18] = at 50.0 µM (retest, dose inferred, filed as 5.0)

Measured: growth inhibition

CNC(=O)ON(C(C)=O)C(=O)NC
inactive: [1]; at 1.2 µM -27% | [1]; at 3.7 µM -14% | [1]; at 11.0 µM -22% | [1]; at 33.0 µM -38% | [1]; at 100.0 µM -24% | [2]; at 1.2 µM -60% | [2]; at 3.7 µM -52% | [2]; at 11.0 µM -58% | [2]; at 33.0 µM -65% | [2]; at 100.0 µM -60% | [3]; at 1.2 µM -19% | [3]; at 3.7 µM -15% | [3]; at 11.0 µM -15% | [3]; at 33.0 µM -6% | [3]; at 100.0 µM 42% | [4]; at 1.2 µM -9% | [4]; at 3.7 µM 0% | [4]; at 11.0 µM 0% | [4]; at 33.0 µM 8% | [4]; at 100.0 µM 12% | [5]; at 1.2 µM -17% | [5]; at 3.7 µM -40% | [5]; [17] 13% | [5]; at 11.0 µM -20% | [5]; at 33.0 µM -17% | [5]; [18] 26% | [5]; at 100.0 µM -4% | [6]; at 1.2 µM -9% | [6]; at 3.7 µM -4% | [6]; [17] 2% | [6]; at 11.0 µM 5% | [6]; at 33.0 µM 4% | [6]; [18] 31% | [6]; at 100.0 µM -9% | [7]; at 1.2 µM -47% | [7]; at 3.7 µM -35% | [7]; at 11.0 µM -48% | [7]; at 33.0 µM -47% | [7]; at 100.0 µM -47% | [8]; [17] 62% | [9]; at 1.2 µM -30% | [9]; at 3.7 µM 2% | [9]; at 11.0 µM 19% | [9]; at 33.0 µM 14% | [9]; at 100.0 µM 11% | [10]; [17] 35% | [11]; at 1.2 µM 3% | [11]; at 3.7 µM 4% | [11]; [17] 31% | [11]; at 11.0 µM 23% | [11]; at 33.0 µM 35% | [11]; at 50.0 µM 52% | [11]; at 100.0 µM 60% | [12]; at 1.2 µM -24% | [12]; at 3.7 µM -20% | [12]; at 11.0 µM -22% | [12]; at 33.0 µM -42% | [12]; at 100.0 µM -10% | [13]; at 1.2 µM -43% | [13]; at 3.7 µM -27% | [13]; at 11.0 µM -11% | [13]; at 33.0 µM 4% | [13]; at 100.0 µM -9% | [14]; at 1.2 µM -26% | [14]; at 3.7 µM -49% | [14]; at 11.0 µM -13% | [14]; at 33.0 µM -15% | [14]; at 100.0 µM -19% | [15]; [17] 12% | [15]; [18] 22% | [16]; at 1.2 µM -6% | [16]; at 3.7 µM -24% | [16]; at 11.0 µM -21% | [16]; at 33.0 µM 0% | [16]; at 100.0 µM 24%
active: [8]; [18] 100% | [8]; at 50.0 µM 87.7% | [10]; [18] 99% | [10]; at 50.0 µM 86.2% | [11]; [18] 100%

CC1=C(O)C(=O)C=C2C1=CC=C1[C@@]2(C)CCC2(C)[C@@H]3C[C@@H](C)C(=O)C[C@]3(C)CC[C@]12C (stereo partly drawn)
active: [1]; at 11.0 µM 98% | [1]; at 33.0 µM 98% | [1]; at 100.0 µM 96% | [2]; at 11.0 µM 96% | [2]; at 33.0 µM 97% | [2]; at 100.0 µM 96% | [5]; at 11.0 µM 96% | [5]; at 33.0 µM 97% | [5]; [18] 97% | [5]; at 50.0 µM 88.3% | [5]; at 100.0 µM 97% | [6]; at 11.0 µM 97% | [6]; at 33.0 µM 98% | [6]; [18] 99% | [6]; at 50.0 µM 90.5% | [6]; at 100.0 µM 96% | [7]; at 11.0 µM 94% | [7]; at 33.0 µM 97% | [7]; at 100.0 µM 95% | [8]; [18] 96% | [8]; at 50.0 µM 87.3% | [9]; at 11.0 µM 98% | [9]; at 33.0 µM 98% | [9]; at 100.0 µM 95% | [10]; [18] 97% | [10]; at 50.0 µM 86.5% | [11]; at 11.0 µM 96% | [11]; at 33.0 µM 97% | [11]; [18] 97% | [11]; at 50.0 µM 87.9% | [11]; at 100.0 µM 96% | [12]; at 11.0 µM 93% | [12]; at 33.0 µM 97% | [12]; at 100.0 µM 96% | [13]; at 11.0 µM 95% | [13]; at 33.0 µM 98% | [13]; at 100.0 µM 96% | [14]; at 11.0 µM 96% | [14]; at 33.0 µM 97% | [14]; at 100.0 µM 96% | [15]; [18] 97% | [15]; at 50.0 µM 88.2% | [16]; at 11.0 µM 96% | [16]; at 33.0 µM 98% | [16]; at 100.0 µM 97%
inactive: [1]; at 1.2 µM 41% | [1]; at 3.7 µM 58% | [2]; at 1.2 µM 9% | [2]; at 3.7 µM 8% | [3]; at 1.2 µM 9% | [3]; at 3.7 µM 12% | [3]; at 11.0 µM 29% | [3]; at 33.0 µM 32% | [3]; at 100.0 µM 59% | [5]; at 1.2 µM 11% | [5]; at 3.7 µM 28% | [5]; [17] 4% | [6]; at 1.2 µM 5% | [6]; at 3.7 µM 24% | [6]; [17] 4% | [7]; at 1.2 µM -26% | [7]; at 3.7 µM -13% | [8]; [17] 16% | [9]; at 1.2 µM -13% | [9]; at 3.7 µM 10% | [10]; [17] 35% | [11]; at 1.2 µM -19% | [11]; at 3.7 µM -6% | [11]; [17] 38% | [12]; at 1.2 µM 0% | [12]; at 3.7 µM 0% | [13]; at 1.2 µM 14% | [13]; at 3.7 µM 31% | [14]; at 1.2 µM 17% | [14]; at 3.7 µM 42% | [15]; [17] 41% | [16]; at 1.2 µM 9% | [16]; at 3.7 µM 28%
